The record followed here is PubChem BioAssay AID493131 (Broad Institute, 2011).

Hit rate of the full screen: of about 340,000 compounds, about 3,300 (0.97%) were called active.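 How the source made its calls: active means mean activation above about 17%, with every replicate also reaching it (limit read from the data, passing the limit was not always enough); inconclusive means only one of the two conditions met; inactive means the rest.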 This excerpt belongs to a sample that is enriched for actives.

Chain of Protein FosB (Mus musculus) (P13346 whole entry, looked up): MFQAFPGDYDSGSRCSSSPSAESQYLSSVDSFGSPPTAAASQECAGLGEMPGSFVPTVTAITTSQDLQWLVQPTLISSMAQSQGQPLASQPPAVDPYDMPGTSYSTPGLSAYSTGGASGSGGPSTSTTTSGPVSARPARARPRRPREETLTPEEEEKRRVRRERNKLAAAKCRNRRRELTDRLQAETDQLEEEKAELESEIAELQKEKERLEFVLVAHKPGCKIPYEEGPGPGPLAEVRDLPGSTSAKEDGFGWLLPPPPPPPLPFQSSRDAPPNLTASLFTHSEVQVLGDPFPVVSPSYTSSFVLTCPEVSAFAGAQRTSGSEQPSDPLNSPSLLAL

This experiment concerns the target Protein FosB (Mus musculus) (UniProt P13346). Briefly: activators of delta FosB homodimer, primary screen, biochemical, fluorescence polarization, TAMRA-CDK5 oligo, single point (AID 493131).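 Further: fluorescence polarization rise as delta FosB binds a TAMRA Cdk5 AP-1 oligo.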 Conditions: purified delta FosB, at 25 µM, active compounds read high, percent of positive-control signal above neutral wells.
As for `COc1ccc(NS(=O)(=O)c2ccc(NC(=O)c3ccc(N(C)S(C)(=O)=O)cc3)cc2)cc1`, the activation was 43.3% (active).
Turning to `COc1cc(C(C)=O)ccc1OC(C)C(=O)Nc1ccc(S(=O)(=O)N2CCCC2)cc1` (stereo not given), the activation was -5.8% (inactive).
`Cc1ccc(NNC(=O)c2cccs2)cc1Cl`: the activation is -4.02% (inactive).
`Cn1nnc(NC(=S)NC(=O)c2ccccc2)n1`: the activation was -9.58% (inactive).
As to `COc1ccc(S(=O)(=O)N2CCN(C(C)C(=O)Nc3ccc(C(C)C)cc3)CC2)cc1` (stereo not given), the activation is -3.44% (inactive).
As for `Oc1ccccc1CNc1ncc(Br)cc1Br`, the figure is -0.334% (inactive); as for `O=C(CCCn1c(=O)[nH]c2cc(Cl)ccc2c1=O)NCCN1CCN(c2ccccc2)CC1`, -5.22% (inactive); as for `CN(C)CCN(C(=O)C1CCCCC1)c1nc2cc3c(cc2s1)OCO3`, 7.71% (inactive).
As for `O=C(O)c1ccc(S(=O)(=O)c2ccccc2)s1`, the activation was 0.96% (inactive).
Take `COc1ccccc1N1CCN(C(=O)c2cc(=O)c3cc(C)cc(C)c3o2)CC1`: the activation was -12.4% (inactive).
As for `COc1ccc(S(=O)(=O)N2CCCC2CNC(=O)C(=O)NC2CC2)cc1` (stereo not given), the figure is -3.99% (inactive); as for `COc1cc(OC)cc(C(=O)NC(C(=O)N2CCC2)C(C)C)c1` (stereo not given), 0.275% (inactive).
For the compound `CC(NC(=O)COC(=O)CCC(=O)c1ccc(Cl)cc1)c1ccccc1` (stereo not given), the activation is -9.29% (inactive).
The result for `O=C1CCNCCN1[C@H](CO)Cc1ccccc1` reads -2.28% (inactive); that for `CCCCCCCCCCOC(=O)Cn1c(COc2cccc(OC)c2)[n+](C)c2ccccc21`, 28.7% (active); that for `O=C(COc1coc(CN2CCN(c3ccccc3)CC2)cc1=O)Nc1ccccc1F`, -11.2% (inactive).
In the case of `COc1cccc(NC(=O)Cn2c3ccc(F)cc3c3nc4n(c(=O)c32)CCS4)c1`, the activation was 20.4% (active).
In the case of `COc1ccc(NC(=O)c2ccc(C#CC(C)(C)O)cc2)cc1`, the activation is -5.48% (inactive).
In the case of `Cc1ccccc1Nc1c([N+](=O)[O-])ccc2nonc12`, the activation is -0.872% (inactive).
As for `O=C(CSCc1ccc([N+](=O)[O-])cc1)Nc1cccc(C(=O)Nc2ccccc2C(=O)O)c1`, the figure is -3.8% (inactive).
The result for `O=C(CN1C(=O)S/C(=C\c2ccccc2F)C1=O)NCCCn1ccnc1` reads -4.31% (inactive); that for `Cc1ccc(OCC(=O)Nc2ccccc2C(=O)NC2CC2)cc1`, -7.85% (inactive); that for `COCCNC(=O)c1snc2ccc(Cl)cc12`, -8.32% (inactive).
On to `Cc1cc(C)cc(NC(=O)CN2C(=O)c3ccccc3C2=O)c1`, for which the activation was 3.94% (inactive).
The result for `O=C(NCc1ccc2c(c1)OCO2)c1c(-c2ccsc2)sc2ccccc12` reads -2.79% (inactive); that for `Cc1ccc(S(=O)(=O)N2CCN(C(=O)COC(=O)/C=C/c3cccc(Cl)c3)CC2)c(C)c1`, -10.6% (inactive); that for `O=C(Nc1ccc(C(=O)NCc2ccccc2Cl)cc1)C1=CSCCO1`, -4.85% (inactive).
As to `CCCCn1c(N)c(N(CCC(C)C)C(=O)c2ccc([N+](=O)[O-])o2)c(=O)[nH]c1=O`, the activation is -0.599% (inactive).
As for `COc1cccc(/C=C2\Sc3ccc(C(=O)NCC4CCCO4)cc3N(C)C2=O)c1` (stereo not given), the activation was 0.556% (inactive).
On to `CCCSc1nc2sc3c(c2c(=O)n1-c1ccc(OC)cc1)CCN(C)C3`, for which the activation was -14.7% (inactive).
On to `CC(=O)Nc1ccc(NC(=O)C(NS(=O)(=O)c2ccc3c(c2)OCCO3)C(C)C)cc1` (stereo not given), for which the activation is 36.7% (active).
As to `Cc1ccc(NC(=O)C(CC(=O)O)C2CCCO2)c(C)c1` (stereo not given), the activation was -0.253% (inactive).
As for `CN(C)CCCN(C(=O)c1ccc(S(=O)(=O)N2CCCCCC2)cc1)c1nc2ccc(Br)cc2s1`, the figure is 41% (active).
As to `O=C1/C(=C/c2ccc3c(c2)OCO3)Oc2cc(OCC(=O)N3CC(O)C[C@H]3C(=O)O)ccc21` (stereo not given in full), the activation is -7.81% (inactive).
Turning to `C[C@@H]1O[C@@H](OC[C@H]2O[C@@H](Oc3c(-c4ccc(O)cc4)oc4cc(O)cc(O)c4c3=O)[C@H](O)[C@@H](O)[C@@H]2O)[C@H](O)[C@H](O)[C@H]1O`, the activation is -1.58% (inactive).
In the case of `CCCOc1ccc(Cn2c(O)cc(=O)[nH]c2=O)cc1`, the activation was 3.75% (inactive).
Consider `Cc1cccc(C(=O)Nc2ccccc2-c2nnn(CC(=O)Nc3ccc4c(c3)OCCO4)n2)c1`, for which the activation was 20.1% (active).
As for `Cc1c(C(=O)NCCN2CCOCC2)sc2nc(-c3ccc(F)cc3)cn12`, the figure is -10.6% (inactive); as for `CCCC(=O)N(CCN1CCOCC1)c1nc2ccc(OCC)cc2s1`, 1.55% (inactive); as for `Cc1nonc1NC(=O)CSc1nc2ccccc2cc1C#N`, 5.77% (inactive).
As to `Cc1ccc(C)c(NC(=O)C(OC(=O)c2ccc(C)s2)c2ccccc2)c1` (stereo not given), the activation was 23.6% (active).
Regarding `CC(Oc1cc2oc(=O)c3c(c2cc1Cl)CCCC3)C(=O)NCc1ccncc1` (stereo not given), the activation is -1.99% (inactive).
The result for `O=C(COc1ccccc1)Nc1ccc(F)cc1` reads -2.09% (inactive); that for `Cc1ccccc1Nc1nc(N)nc(COC(=O)CCC(=O)c2ccc(F)cc2)n1`, -1.04% (inactive); that for `CCCc1nnc(SCC(=O)Nc2ccc(C(=O)OCC)cc2)o1`, -7.89% (inactive).
Consider `COc1cccc(CNC(=O)c2nnn(CC(=O)Nc3cc(Cl)ccc3C)c2N)c1`, for which the activation is 70.5% (active).
As to `COc1ccc(Cl)cc1NC(=O)CNc1ccccc1F`, the activation was 0.137% (inactive).
Consider `COc1ccc(C(=O)Nc2cc(C)c(NC(=O)c3ccccc3OC)cn2)cc1`, for which the activation is -13.9% (inactive).
Consider `COc1ccc2c(c1)c1nc3n(c(=O)c1n2CC(=O)Nc1ccccc1)CCS3`, for which the activation was 2.33% (inactive).
In the case of `Cc1cc(=O)oc2cc(OC(C)C(=O)Nc3ccc(N4CCOCC4)cc3)ccc12` (stereo not given), the activation is 14.2% (inactive).
Take `CC1CCC(N2CC(=O)N(Cc3ccc4c(c3)OCO4)C(c3ccc(F)cc3)C2=O)CC1` (stereo not given): the activation was -1.56% (inactive).
In the case of `Cc1nn(Cc2ccc(Cl)cc2)c(Cl)c1/C=N/NC(=O)CNc1ccccc1F`, the activation was 20.3% (active).
For `COC(=O)c1sc2ncccc2c1OCc1ccc(Cl)cc1Cl`, the activation is 17% (active).
As for `CN(Cc1cccs1)C(=O)Cc1c[nH]c2ccccc12`, the activation was 0.954% (inactive).
Consider `c1ccc(C[C@H]2CNCCN2CCC23CC4CC(CC(C4)C2)C3)cc1`, for which the activation is 20.1% (active).
As for `CCc1ccc(C(=O)OCC(=O)NCC(F)(F)F)cc1`, the activation is -1.18% (inactive).
For `O=C1CC(c2ccccc2)C(=O)N1c1cccc(O)c1` (stereo not given), the activation was 0.8% (inactive).
As for `CCOc1ccc(N(C)S(=O)(=O)c2cnc[nH]2)cc1`, the figure is -0.199% (inactive).
For the compound `CCC1=C(OC(=O)N(CC)CC)N2C(=O)OC(=NCCc3c[nH]c4ccccc34)[C@]2(C)[C@H]2C1=CC[C@H]1C(=O)N(CC)C(=O)[C@H]12`, the activation is -18.3% (inactive).
As for `O=C(Cc1ccccc1)Nc1cccc(C(=O)N/N=C/c2ccco2)c1`, the figure is -7.68% (inactive).
In the case of `Cn1c(=O)c2ccccc2n(CC(=O)Nc2ccc3c(c2)OCCO3)c1=O`, the activation is 5.57% (inactive).
As for `CCc1nc2oc3ccccc3c(=O)c2c(=O)n1Cc1ccc(OC)cc1`, the activation was -18.5% (inactive).
Turning to `CCOC(=O)C1=C(O)/C(=C/c2cc(C)n(-c3ccccc3)c2C)N=C1C`, the activation was -14.4% (inactive).
Regarding `Cc1ccc(NC(=O)CN2CCc3ccccc3C2)cc1C`, the activation is -4.61% (inactive).
The result for `O=C(Nc1ccc2ccccc2c1)/C(=C\c1ccc2c(c1)OCO2)NC(=O)c1ccco1` reads 5.94% (inactive).
As for `CC(=O)N1CCN(CC(c2ccccc2)c2ccccc2)CC1`, the figure is 1.45% (inactive); as for `COc1ccc(NC(=O)CCC(=O)Nc2nnc(C3CCCCC3)s2)cc1`, 23.2% (active); as for `O=C(Nc1nnc(C2COc3ccccc3O2)o1)c1ccc(F)cc1` (stereo not given), 1.05% (inactive).
In the case of `COc1cccc(NC(=O)Cn2c3ccccc3c3nc4n(c(=O)c32)CCS4)c1`, the activation was 10.7% (inactive).
Consider `O=C(/C(=C/c1cccc(Cl)c1)c1nc2ccccc2[nH]1)c1ccccc1`, for which the activation was 0.879% (inactive).
As for `COc1cc(CNCc2ccc(OC)c3ccccc23)cc(OC)c1OC`, the activation is -10.2% (inactive).
On to `COc1cc(-c2nnc(Cn3cc(C(F)(F)F)ccc3=O)o2)cc(OC)c1OC`, for which the activation was -9.47% (inactive).
As for `COc1ccc(C)cc1NC(=O)C(OC(=O)c1cccc(S(=O)(=O)N(C)c2ccccc2)c1)c1ccccc1` (stereo not given), the activation was -8.39% (inactive).
As for `COc1ccc(CC(=O)Nc2ccc(C(=O)NC(C)(C)C)cc2)cc1`, the activation is 35.1% (active).
As for `O=C(Nc1ccc(S(=O)(=O)N2CCc3ccccc3C2)cc1)c1ccccc1`, the activation was 25.5% (active).
Consider `CC[C@@H](C)[C@@H]1CN([C@@H](C)CN2CCC[C@H]2CN2C(N)=NC[C@H]2C(C)C)C(=N)N1CCc1ccc(Cl)c(Cl)c1`, for which the activation is 23.1% (active).
`O=C(COC(=O)CNS(=O)(=O)c1ccc(F)c(F)c1F)NC1CCCC1`: the activation is 0.263% (inactive).
The result for `CCOC(=O)C1=C(COC(=O)[C@H](C)NS(=O)(=O)c2ccccc2F)NC(=O)NC1C` (stereo not given in full) reads -4.67% (inactive).
The result for `COc1ccc2oc(C(=O)OCC(=O)N(CC(C)C)c3c(N)n(Cc4ccccc4)c(=O)[nH]c3=O)c(C)c2c1` reads 3.39% (inactive).
As for `O=C(Nc1ccc(S(=O)(=O)N2CCOCC2)cc1)C1CCN(S(=O)(=O)c2ccc(Cl)cc2)CC1`, the activation is -7.05% (inactive).
For the compound `CN(CC(=O)Nc1ccc(Cl)cc1)C(=O)CNC(=O)c1ccc2ccccc2c1`, the activation is 38.6% (active).
For the compound `O=C(NCc1cccs1)c1cc(-c2ccccn2)nc2ccc(Br)cc12`, the activation is 2.96% (inactive).
Turning to `Cc1cc(NC(=O)Nc2c[nH]c(=O)[nH]c2=O)ccc1Br`, the activation is 27% (active).
Turning to `NC(=NC(=O)c1ccccc1)C1=C(O)CCC1=O`, the activation is -12.8% (inactive).
As for `COc1ccc(NS(=O)(=O)c2ccc(C(=O)Nc3c(C)n(C)n(-c4ccccc4)c3=O)cc2)cc1`, the figure is 1.19% (inactive); as for `COc1ccccc1CNC(=O)COC(=O)CNS(=O)(=O)c1ccc(NC(C)=O)cc1`, 0.477% (inactive); as for `CCOc1ccc(NC(=O)c2ccc(CSc3nnnn3C)cc2)cc1`, -3.33% (inactive).
As to `COc1ccc(Br)cc1C(=O)NC(=S)Nc1cc(-c2nc3ccccc3[nH]2)ccc1C`, the activation was 30.2% (active).
As for `COc1ccc(C2CC(=O)Nc3sc(=N)c4c(N)c(C#N)c(N)nc4c32)cc1OC` (stereo not given), the activation is 2.35% (inactive).
The result for `O=C(NN=Cc1ccccc1O)NN=Cc1ccccc1O` reads 8.66% (inactive).
